Experimental data: the supplement of paper PMC11732987, “Enantioselective OTUD7B fragment discovery through chemoproteomics screening and high-throughput optimisation” (Communications Chemistry, 2025)

What was measured:
Assay in all cases: log2 ratio of Biotin-Ahx-Ub-VS probe labelling (fragment/DMSO); higher = less target engagement (more negative = stronger competition), active = hit call of the paper (q ≤ 0.05, log2 ratio ≤ -1)
Details in all cases: compound concentration: 200 uM; treatment time: 3 h
[1] = molecular target: USP34 (UniProt Q70CQ2)
Chain of USP34 (Q70CQ2 whole entry, the tested form may be a part): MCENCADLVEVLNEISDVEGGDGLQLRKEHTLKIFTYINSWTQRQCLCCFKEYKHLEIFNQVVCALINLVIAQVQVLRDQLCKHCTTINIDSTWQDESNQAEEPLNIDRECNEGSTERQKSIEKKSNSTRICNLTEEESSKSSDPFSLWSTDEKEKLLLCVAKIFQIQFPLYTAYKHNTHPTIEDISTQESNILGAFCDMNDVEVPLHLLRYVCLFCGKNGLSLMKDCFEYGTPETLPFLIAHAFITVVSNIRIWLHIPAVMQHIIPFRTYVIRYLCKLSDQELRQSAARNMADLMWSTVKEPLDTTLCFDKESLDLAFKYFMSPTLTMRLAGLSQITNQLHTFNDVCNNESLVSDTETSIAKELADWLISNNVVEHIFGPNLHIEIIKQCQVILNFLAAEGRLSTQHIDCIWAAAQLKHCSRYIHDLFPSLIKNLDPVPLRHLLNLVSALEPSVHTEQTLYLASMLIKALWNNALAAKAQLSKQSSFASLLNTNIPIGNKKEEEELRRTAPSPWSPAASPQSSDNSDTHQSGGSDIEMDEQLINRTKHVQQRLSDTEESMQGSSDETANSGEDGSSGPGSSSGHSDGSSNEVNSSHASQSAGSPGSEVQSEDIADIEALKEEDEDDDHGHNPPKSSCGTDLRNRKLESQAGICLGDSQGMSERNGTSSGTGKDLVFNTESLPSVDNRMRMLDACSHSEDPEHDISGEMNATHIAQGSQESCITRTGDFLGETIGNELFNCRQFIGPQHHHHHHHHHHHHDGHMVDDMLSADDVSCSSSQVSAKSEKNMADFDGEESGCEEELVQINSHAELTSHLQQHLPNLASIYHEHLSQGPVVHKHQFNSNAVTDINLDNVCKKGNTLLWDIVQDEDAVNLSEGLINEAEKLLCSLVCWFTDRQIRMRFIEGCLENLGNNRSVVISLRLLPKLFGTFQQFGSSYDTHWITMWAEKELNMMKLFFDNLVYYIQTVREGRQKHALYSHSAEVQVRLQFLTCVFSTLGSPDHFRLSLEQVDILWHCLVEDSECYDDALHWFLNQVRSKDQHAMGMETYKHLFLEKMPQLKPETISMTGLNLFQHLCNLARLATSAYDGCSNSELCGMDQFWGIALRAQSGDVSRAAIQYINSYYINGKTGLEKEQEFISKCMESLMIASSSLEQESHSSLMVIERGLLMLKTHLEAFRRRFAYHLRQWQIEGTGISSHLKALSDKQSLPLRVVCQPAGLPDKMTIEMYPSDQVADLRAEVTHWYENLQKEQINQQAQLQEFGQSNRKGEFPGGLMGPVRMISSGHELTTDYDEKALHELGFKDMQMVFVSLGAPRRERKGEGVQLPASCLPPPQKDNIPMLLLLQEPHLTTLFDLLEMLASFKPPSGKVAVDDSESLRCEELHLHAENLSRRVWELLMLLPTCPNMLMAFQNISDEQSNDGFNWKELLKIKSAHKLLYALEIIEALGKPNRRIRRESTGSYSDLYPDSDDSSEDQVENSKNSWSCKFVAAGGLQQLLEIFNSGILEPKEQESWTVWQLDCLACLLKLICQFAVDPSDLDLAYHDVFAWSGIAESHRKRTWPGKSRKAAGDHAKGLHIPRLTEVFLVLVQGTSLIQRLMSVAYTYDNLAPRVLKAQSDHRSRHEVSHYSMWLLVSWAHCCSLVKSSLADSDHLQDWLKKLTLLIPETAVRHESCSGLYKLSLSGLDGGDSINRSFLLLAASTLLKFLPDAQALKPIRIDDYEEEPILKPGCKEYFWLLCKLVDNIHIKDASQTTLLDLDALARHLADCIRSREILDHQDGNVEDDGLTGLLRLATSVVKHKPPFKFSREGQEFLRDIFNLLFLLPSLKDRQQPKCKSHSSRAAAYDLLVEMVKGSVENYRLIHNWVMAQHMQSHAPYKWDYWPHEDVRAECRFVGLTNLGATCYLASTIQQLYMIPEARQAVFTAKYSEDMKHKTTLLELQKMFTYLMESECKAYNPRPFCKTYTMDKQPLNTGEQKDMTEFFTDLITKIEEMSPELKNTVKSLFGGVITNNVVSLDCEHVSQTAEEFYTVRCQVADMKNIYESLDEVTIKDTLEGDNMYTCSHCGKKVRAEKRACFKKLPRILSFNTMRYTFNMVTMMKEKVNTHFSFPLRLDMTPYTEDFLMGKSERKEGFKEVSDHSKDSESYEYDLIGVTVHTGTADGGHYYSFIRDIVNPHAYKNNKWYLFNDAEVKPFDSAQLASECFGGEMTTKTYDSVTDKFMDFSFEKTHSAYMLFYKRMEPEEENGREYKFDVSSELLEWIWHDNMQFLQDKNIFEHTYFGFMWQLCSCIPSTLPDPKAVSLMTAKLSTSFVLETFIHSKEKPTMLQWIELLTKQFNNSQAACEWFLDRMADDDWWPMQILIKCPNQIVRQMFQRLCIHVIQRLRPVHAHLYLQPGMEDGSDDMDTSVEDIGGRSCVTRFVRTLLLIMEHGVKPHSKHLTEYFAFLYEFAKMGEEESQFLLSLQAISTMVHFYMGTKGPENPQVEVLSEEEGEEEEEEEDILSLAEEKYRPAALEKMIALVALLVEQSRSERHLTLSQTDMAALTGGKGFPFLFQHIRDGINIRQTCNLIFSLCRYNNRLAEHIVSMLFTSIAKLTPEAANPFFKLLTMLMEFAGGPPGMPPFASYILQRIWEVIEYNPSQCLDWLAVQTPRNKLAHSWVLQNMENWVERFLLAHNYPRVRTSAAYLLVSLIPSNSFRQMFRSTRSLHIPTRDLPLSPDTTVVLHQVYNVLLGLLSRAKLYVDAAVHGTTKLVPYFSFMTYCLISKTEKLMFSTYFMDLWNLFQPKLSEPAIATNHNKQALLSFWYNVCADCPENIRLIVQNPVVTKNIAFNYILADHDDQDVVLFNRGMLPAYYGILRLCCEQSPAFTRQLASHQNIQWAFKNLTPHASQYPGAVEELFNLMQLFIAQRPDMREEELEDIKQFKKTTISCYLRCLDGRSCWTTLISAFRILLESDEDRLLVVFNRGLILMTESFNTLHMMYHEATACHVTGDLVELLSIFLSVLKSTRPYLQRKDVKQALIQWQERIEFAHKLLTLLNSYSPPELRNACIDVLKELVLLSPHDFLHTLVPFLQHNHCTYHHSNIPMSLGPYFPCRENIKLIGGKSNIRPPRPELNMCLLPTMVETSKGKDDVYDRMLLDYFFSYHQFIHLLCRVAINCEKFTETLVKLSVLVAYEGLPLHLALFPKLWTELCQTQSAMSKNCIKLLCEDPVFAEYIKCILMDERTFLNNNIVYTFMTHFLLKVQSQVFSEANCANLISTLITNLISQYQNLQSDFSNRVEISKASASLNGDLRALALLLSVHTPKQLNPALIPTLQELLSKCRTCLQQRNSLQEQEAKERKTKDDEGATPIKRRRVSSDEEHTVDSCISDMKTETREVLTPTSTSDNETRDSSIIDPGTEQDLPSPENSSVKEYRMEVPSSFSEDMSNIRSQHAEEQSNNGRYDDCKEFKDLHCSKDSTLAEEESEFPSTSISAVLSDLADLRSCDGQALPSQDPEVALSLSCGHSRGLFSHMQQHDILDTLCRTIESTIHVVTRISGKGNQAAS
Summary of the method: (§1)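 Triplicate samples of HEK293T lysate, 495 µg each, received fragment at 200 µM or vehicle for 3 h, followed by Biotin-Ahx-Ub-VS (0.5 µM final) for 1 h. After NeutrAvidin enrichment of labelled DUBs and LysC/trypsin digestion, peptides were run by diaPASEF LC-MS/MS. The values are average log2 fragment/vehicle ratios from global-median-normalised Spectronaut label-free quantities, tested by unpaired t-test on proteins having ≥2 unique peptides.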

[2] = molecular target: T1, USP36 (UniProt Q9P275)
T1 sequence (whole entry): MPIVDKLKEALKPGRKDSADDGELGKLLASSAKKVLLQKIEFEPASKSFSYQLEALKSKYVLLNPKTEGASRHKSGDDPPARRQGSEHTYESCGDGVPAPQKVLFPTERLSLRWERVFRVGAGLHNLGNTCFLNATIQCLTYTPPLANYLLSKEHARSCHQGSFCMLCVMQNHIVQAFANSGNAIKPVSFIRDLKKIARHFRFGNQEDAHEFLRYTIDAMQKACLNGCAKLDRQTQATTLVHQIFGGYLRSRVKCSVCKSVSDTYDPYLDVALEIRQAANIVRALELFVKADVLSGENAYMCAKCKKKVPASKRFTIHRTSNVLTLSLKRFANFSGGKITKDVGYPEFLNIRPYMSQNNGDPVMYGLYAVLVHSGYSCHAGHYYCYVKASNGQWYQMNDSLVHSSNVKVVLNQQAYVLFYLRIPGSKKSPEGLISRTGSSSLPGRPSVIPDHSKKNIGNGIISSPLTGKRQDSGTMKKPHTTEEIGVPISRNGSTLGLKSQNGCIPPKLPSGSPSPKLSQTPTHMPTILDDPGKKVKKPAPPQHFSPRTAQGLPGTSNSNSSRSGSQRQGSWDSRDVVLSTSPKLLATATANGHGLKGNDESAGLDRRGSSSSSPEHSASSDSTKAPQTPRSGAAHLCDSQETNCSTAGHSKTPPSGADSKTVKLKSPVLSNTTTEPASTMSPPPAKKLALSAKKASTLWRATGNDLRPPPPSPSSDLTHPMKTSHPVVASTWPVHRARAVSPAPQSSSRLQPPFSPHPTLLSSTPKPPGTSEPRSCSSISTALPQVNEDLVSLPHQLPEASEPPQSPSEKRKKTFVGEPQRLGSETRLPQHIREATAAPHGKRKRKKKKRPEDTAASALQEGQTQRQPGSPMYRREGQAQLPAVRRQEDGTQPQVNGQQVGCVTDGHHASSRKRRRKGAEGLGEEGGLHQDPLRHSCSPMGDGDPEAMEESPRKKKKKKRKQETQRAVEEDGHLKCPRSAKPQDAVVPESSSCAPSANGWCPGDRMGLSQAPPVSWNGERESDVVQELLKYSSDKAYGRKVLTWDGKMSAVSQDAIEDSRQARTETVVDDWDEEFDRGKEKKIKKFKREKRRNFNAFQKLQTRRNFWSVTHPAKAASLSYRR
Summary of the method: as §1

[3] = molecular target: T2, USP38 (UniProt Q8NB14)
T2 sequence (whole entry): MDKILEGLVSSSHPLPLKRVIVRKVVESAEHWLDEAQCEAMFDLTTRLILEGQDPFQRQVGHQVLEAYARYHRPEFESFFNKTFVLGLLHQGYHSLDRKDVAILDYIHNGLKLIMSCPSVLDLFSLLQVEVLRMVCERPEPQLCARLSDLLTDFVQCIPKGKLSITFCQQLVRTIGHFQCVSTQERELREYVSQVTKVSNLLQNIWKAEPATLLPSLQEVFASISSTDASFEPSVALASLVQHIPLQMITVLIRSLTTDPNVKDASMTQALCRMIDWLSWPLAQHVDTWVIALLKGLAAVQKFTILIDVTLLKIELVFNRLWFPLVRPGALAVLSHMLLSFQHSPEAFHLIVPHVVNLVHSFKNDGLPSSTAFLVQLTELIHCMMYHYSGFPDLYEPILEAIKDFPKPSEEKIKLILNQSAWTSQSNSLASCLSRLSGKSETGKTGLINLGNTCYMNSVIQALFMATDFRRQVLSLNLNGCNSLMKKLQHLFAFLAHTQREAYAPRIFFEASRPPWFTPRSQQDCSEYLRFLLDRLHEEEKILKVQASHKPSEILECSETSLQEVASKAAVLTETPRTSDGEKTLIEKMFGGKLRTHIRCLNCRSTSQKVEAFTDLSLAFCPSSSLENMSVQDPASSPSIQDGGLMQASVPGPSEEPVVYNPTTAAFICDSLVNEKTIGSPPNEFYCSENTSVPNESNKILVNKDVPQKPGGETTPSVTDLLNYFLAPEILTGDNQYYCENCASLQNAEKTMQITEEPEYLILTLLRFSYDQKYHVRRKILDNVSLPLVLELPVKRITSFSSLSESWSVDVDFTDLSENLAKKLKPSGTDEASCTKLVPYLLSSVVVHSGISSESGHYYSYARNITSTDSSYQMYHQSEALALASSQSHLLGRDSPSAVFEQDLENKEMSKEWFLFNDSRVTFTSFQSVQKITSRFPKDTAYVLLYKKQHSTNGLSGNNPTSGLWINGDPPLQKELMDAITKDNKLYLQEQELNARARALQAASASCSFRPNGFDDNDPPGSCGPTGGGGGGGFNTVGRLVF
Summary of the method: as §1

[4] = molecular target: T3, USP39 (UniProt Q53GS9)
T3 sequence (whole entry): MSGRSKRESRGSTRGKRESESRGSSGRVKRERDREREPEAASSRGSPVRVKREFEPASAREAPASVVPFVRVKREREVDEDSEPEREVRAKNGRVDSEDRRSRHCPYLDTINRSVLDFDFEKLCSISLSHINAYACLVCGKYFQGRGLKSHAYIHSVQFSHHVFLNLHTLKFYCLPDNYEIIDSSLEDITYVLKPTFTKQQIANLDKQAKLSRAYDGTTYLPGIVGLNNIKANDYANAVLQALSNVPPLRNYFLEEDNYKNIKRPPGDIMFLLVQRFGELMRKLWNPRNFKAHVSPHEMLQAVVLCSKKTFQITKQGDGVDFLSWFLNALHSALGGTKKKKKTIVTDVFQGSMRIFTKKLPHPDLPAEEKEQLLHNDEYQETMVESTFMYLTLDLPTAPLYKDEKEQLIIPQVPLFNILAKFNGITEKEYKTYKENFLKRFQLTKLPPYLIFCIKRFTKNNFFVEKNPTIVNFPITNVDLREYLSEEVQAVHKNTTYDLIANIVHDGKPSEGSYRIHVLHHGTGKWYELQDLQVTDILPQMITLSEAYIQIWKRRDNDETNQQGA
Summary of the method: as §1

[5] = molecular target: T4, USP4 (UniProt Q13107)
T4 sequence (whole entry): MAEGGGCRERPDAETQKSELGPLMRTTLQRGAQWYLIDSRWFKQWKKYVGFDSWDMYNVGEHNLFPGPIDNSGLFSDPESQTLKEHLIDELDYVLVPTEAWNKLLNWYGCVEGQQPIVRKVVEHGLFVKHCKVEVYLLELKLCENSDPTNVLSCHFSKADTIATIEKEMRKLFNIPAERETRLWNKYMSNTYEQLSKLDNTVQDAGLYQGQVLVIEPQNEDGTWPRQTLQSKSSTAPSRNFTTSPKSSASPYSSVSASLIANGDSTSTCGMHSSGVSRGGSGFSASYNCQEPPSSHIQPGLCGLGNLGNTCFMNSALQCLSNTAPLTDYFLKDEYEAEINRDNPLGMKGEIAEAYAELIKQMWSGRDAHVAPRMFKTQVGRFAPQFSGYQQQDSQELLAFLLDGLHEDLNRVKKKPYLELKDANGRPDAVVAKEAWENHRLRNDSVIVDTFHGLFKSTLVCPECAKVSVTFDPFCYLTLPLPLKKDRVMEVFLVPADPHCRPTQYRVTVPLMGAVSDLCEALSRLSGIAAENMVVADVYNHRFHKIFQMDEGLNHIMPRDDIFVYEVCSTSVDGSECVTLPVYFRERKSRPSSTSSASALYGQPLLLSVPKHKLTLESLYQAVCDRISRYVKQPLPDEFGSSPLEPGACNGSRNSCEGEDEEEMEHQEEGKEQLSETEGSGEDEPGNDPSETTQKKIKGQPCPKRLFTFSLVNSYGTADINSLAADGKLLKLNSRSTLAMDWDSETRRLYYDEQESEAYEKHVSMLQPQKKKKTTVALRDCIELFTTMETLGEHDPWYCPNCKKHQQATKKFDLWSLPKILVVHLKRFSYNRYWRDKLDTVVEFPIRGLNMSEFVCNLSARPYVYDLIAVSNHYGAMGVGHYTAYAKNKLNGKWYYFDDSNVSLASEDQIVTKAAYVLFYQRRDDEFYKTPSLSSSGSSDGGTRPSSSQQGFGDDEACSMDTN
Summary of the method: as §1

Measured: log2 ratio of Biotin-Ahx-Ub-VS probe labelling

Cl.Cn1ncc2c1CCCC2NC(=O)CCl (stereo not given)
inactive: [1] -0.0828 | [2] -0.298 | [3] -0.175 | [4] -0.0961 | [5] 0.00214
